Structures are written as SMILES. Where “and” joins values, the source holds several entries; their conditions need not be identical. Equal entries are not always repeated. Values without a mark were called inactive. Records with an inconclusive call do not appear. Calls of active or inactive are those of the source. Unless noted, how the calls were made is not given here. Non-standard residues stand in square brackets, D forms with d. Residues, ends and D or L forms follow the SMILES beside them. pGlu = O=C1CC[C@@H](C(=O)O)N1; Thz = O=C(O)[C@@H]1CSCN1

In assay [1] the test system is Neuropilin-2 / VEGF-C interaction (human). Description: small molecules blocking Neuropilin-2/VEGF-C interaction – biochemical, microplate binding format, z-score (AID 743281). The following applies: microplate NRP2/VEGF-C binding assay; active compounds read low.
The test system of assay [2] is Aerobactin synthetase IucA (Klebsiella pneumoniae). Description: inhibition of K. pneumoniae IucA enzyme – biochemical, Tocris library, absorbance (AID 1345561).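 Further: 100% = enzyme without compound and 0% = no enzyme.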 The conditions noted are these: purified IucA enzyme assay, absorbance (OD) read-out; active compounds read low;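 tested at 8 µM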.
The nature of assay [3]: viability loss in pontine glioma line – cell-based, SU-DIPG-XVII, MIPE5.0, CellTiter-Glo, qHTS, dose response (AID 1347060; cut-off not given, nearly all actives have AC50 up to about 26 µM;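 on AC50: cells exposed to compound for 48 hours before viability readout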). The conditions noted are these: CellTiter-Glo ATP luminescence. (In ATP-based viability assays light output follows the ATP content of the culture.)
Assay [4] can be described thus: viability loss in pontine glioma line – cell-based, SU-DIPG-XIII, MIPE4.0, CellTiter-Glo, qHTS, dose response (AID 1347061; cut-off not given, nearly all actives have AC50 up to about 37 µM;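 further: cells exposed to compound for 48 hours before readout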). The following applies: CellTiter-Glo ATP luminescence.
A short description of assay [5]: viability loss in pontine glioma line – cell-based, JHH-DIPG-1, MIPE4.0, CellTiter-Glo, qHTS, dose response (AID 1347062; cut-off not given, nearly all actives have AC50 up to about 27 µM). The conditions noted are these: JHH-DIPG-1 viability, CellTiter-Glo ATP luminescence.
Assay [6] can be described thus: viability loss in pontine glioma line – cell-based, SU-DIPG-IV, MIPE4.0, CellTiter-Glo, qHTS, dose response (AID 1347063; cut-off not given, nearly all actives have AC50 up to about 30 µM;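 further: compound exposure lasted 48 hours before the viability readout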). The conditions noted are these: CellTiter-Glo ATP luminescence.
Assay [7] is described as follows: viability loss in pontine glioma line – cell-based, SU-DIPG-XIII, MIPE5.0, CellTiter-Glo, qHTS, dose response (AID 1347064; cut-off not given, nearly all actives have AC50 up to about 23 µM). The conditions noted are these: CellTiter-Glo ATP luminescence.
The nature of assay [8]: growth inhibition of DIPG cells – cell-based, MIPE4.0 library, CellTiter-Glo luminescence, qHTS (AID 1347066; cut-off not given, nearly all actives have AC50 up to about 30 µM;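 further: cells exposed to compound for 48 hours before readout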). The conditions noted are these: SU-DIPG-VI viability, CellTiter-Glo ATP luminescence.
Assay [9] in a line: JHH-DIPG-1 glioma cell viability, MIPE5.0 library, CellTiter-Glo luminescence, qHTS (AID 1347067; cut-off not given, nearly all actives have AC50 up to about 26 µM;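 further: cells exposed to compound for 48 hours before readout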). The following applies: JHH-DIPG-1 glioma viability, CellTiter-Glo ATP luminescence.
Assay [10] is described as follows: growth inhibition of DIPG cells – cell-based, MIPE5.0 library, qHTS (AID 1347068; cut-off not given, nearly all actives have IC50 up to about 30 µM). The following applies: SU-DIPG-XXV viability.
The nature of assay [11]: galactose survival enhancers in mitochondrial complex I cybrids – cell-based, galactose medium, ATP luminescence, primary screen (AID 1645843;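 active means z-score of at least 1.8 in each of two replicates, scored against plate mean and spread of sample wells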;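 further: positive z means more ATP and so rescue of galactose-driven cybrid death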). The following applies: complex I mutant cybrid cells, 72 h, active compounds read high.
Assay [12] deals with NAD(+) hydrolase SARM1 (Homo sapiens) (UniProt Q6SZW1). Kind of assay: blocking NAD cleavage by SARM1 SAM-TIR – cell lysate, NAD-Glo luminescence (AID 1508614;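 active means compound whose remaining NAD level is above about 45 nM, limit read from the data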;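 further: higher remaining NAD means stronger inhibition of SARM1 NADase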). The following applies: SAM-TIR HEK293T lysate NADase, at 1 µM, active compounds read high.
NAD(+) hydrolase SARM1 (Homo sapiens), sequence (Q6SZW1 whole entry, looked up, the tested form may be a part): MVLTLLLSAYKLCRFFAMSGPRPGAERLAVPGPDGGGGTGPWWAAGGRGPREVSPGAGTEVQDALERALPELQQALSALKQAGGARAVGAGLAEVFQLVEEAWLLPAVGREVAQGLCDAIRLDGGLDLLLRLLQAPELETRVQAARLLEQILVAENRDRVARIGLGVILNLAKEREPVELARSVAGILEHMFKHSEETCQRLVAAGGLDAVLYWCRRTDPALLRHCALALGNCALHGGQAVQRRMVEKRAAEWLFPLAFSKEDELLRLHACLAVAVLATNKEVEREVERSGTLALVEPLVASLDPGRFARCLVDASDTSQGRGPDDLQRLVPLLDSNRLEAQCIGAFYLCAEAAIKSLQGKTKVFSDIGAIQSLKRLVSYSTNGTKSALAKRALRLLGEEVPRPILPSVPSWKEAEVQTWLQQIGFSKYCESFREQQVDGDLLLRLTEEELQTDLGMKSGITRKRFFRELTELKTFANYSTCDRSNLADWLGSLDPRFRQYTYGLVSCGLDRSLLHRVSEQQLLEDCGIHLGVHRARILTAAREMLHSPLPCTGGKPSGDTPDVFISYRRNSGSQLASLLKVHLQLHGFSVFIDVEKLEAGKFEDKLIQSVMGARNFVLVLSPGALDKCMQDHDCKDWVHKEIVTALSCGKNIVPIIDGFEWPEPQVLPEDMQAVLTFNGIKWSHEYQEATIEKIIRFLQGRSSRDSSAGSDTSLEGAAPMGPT
For assay [13], the target named is Mitogen-activated protein kinase 7 (Homo sapiens) (UniProt Q13164). Kind of assay: Gal4-ERK5 driven luciferase induction – cell-based, HTS, primary screen (AID 1508626;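 active means luciferase signal above three times the same-plate solvent-only control wells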;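 further: luciferase driven by Gal4-ERK5 fusion binding five Gal4 sites before minimal TATA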). The conditions noted are these: HeLa Gal4-ERK5 transactivation, 18 h, at 5 µM, active compounds read high.
Mitogen-activated protein kinase 7 (Homo sapiens), sequence (Q13164 whole entry, looked up, the tested form may be a part): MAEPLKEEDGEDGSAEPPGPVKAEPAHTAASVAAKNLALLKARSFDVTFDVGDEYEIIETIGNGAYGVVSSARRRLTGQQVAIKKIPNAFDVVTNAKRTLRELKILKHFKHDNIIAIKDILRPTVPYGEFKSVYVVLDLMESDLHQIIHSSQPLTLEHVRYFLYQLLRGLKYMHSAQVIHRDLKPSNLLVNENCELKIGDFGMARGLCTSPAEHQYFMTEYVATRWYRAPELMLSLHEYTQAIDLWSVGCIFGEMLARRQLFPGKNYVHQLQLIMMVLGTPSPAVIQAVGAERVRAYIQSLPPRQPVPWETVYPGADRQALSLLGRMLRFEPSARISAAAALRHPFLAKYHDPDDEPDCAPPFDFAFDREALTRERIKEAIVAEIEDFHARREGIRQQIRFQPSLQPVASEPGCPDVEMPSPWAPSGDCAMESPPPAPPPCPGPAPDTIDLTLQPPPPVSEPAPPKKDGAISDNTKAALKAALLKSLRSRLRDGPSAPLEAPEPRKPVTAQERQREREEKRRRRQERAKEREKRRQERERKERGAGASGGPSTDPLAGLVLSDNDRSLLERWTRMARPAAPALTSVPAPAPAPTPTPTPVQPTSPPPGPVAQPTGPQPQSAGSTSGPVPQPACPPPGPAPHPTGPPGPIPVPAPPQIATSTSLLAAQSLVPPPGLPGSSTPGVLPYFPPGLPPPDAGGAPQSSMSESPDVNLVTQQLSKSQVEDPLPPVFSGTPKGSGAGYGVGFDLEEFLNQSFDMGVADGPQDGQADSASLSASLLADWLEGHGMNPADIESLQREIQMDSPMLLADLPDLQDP
The nature of assay [14]: viability loss in pontine glioma line – cell-based, SU-DIPG-XXV, MIPE5.0, CellTiter-Glo, qHTS, dose response (AID 1347065; cut-off not given, nearly all actives have AC50 up to about 26 µM;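 further: cells exposed to compound for 48 hours before ATP readout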). The following applies: CellTiter-Glo ATP luminescence.
The nature of assay [15]: blockers of cellular phospholipid synthesis – cell-based, LOPAC library, screen 4, primary screen (AID 1347384). The following applies: animal cells, phospholipid biosynthesis inhibition screen; at 10 µM.

One may read the remaining activity as the signal under treatment as a percentage of the control signal. `CCOC(=O)c1ccc(OC(=O)CCCCCN=C(N)N)cc1`: the z-score in assay [1] is -0.315; in assay [11], 0.415 and -0.085. The remaining activity in [2] is 124%. Besides, the result in assay [3], in assay [4], in [5], in [6], in assay [7] and in assay [8] was inactive. The call in assay [9] and in assay [10] was inactive.

With `C/C(=C\C(=O)OCCCCCCCCC(=O)O)C[C@@H]1OC[C@H](C[C@@H]2O[C@H]2[C@@H](C)[C@H](C)O)[C@@H](O)[C@H]1O`, in [12], the remaining NAD was 10 nM. Moreover, the luciferase signal in assay [13] is 48 AU. Further, the z-score in [11] is -1.42.

`COc1ccc2[nH]c(S(=O)Cc3ncc(C)c(OC)c3C)nc2c1` (stereo not drawn): the call in assay [1], in [9] and in assay [10] was inactive. Further, in [11], the z-score was 0.665.

Take `CC(Cc1ccc(O)c(O)c1)(NN)C(=O)O` (stereo not drawn): the outcome in assay [3], in [4], in [5], in assay [6], in assay [7] and in [14] was inactive. Moreover, the outcome in assay [8] and in assay [9] was inactive. The z-score in [11] is -1.27.

Take `NCC(O)c1ccc(O)c(O)c1` (stereo not drawn): the compound was called inactive in [15]. The z-score in assay [11] is -1.48 and -0.825.

Regarding `O=C1CC[C@@H](C(=O)N2CSC[C@H]2C(=O)O)N1` ([pGlu]-[Thz]-OH), the z-score in assay [1] was -0.307. Also, the remaining NAD in assay [12] was 10 nM.

For the compound `CSc1nc2cc(Oc3cccc(Cl)c3Cl)c(Cl)cc2[nH]1`, the z-score in [1] was 0.432; in assay [11], -1.88.

For the compound `CC(C)NCC(O)c1ccc(NS(C)(=O)=O)cc1` (stereo not drawn), in assay [1], the z-score is -0.291. Also, the remaining activity in [2] is 91.3%. In addition, the result in assay [3], in [5], in [6], in [7], in assay [14] and in assay [8] was inactive. In addition, the call in assay [9], in assay [10] and in [15] was inactive. Besides, in assay [12], the remaining NAD was 10 nM.

For `CC(=O)NC[C@H]1CN(c2ccc(N3CCOCC3)c(F)c2)C(=O)O1`, the z-score in assay [1] is 0.877; in assay [11], 1.22 and -0.185. The call in assay [3], in [4], in assay [5], in [6], in assay [7] and in [14] was inactive. Moreover, the result in assay [8], in [9], in assay [10] and in [15] was inactive. The remaining NAD in [12] was 10 nM.

As for `CN(C)CCCC1(c2ccc(F)cc2)OCc2cc(C#N)ccc21` (stereo not drawn), in assay [1], the z-score was 0.0126. For the same compound, in assay [2], the remaining activity is 108%. In addition, the compound was called inactive in assay [6], in assay [8] and in assay [15]. Further, the remaining NAD in [12] was 10 nM. For the same compound, the luciferase signal in [13] is 68 AU.

For `CNCC[C@@H](Oc1ccccc1C)c1ccccc1`, the z-score in [1] was 0.0903; in assay [11] it was -0.26. For the same compound, the remaining activity in assay [2] was 96.2%. Further, the remaining NAD in [12] was 10 nM. The luciferase signal in [13] was 64 AU.

Broadly, the AC50 is the concentration at which the activity in the assay is half-maximal. As to `COc1nc(C)nc(Cl)c1NC1=NCCN1`, the z-score was -0.63 in assay [1]; 0.36 and 1.01 and 0.165 in assay [11]. The remaining activity in [2] was 93.9%. Also, in [3], the AC50 was 23.5 µM (active). The call in assay [4], in assay [5], in assay [6], in [7], in assay [14] and in assay [8] was inactive. In addition, the compound was called inactive in assay [10] and in assay [15].

Consider `CC(C)(S)C(N)C(=O)O` (stereo not drawn), for which the z-score in assay [11] is -0.255.

(Values after PubChem BioAssay.)
